Results on one compound are retold here after PubChem BioAssay (EPA / NIEHS).

Results filed as inconclusive are left out. Calls of active or inactive are those of the source. The calls were made as follows, unless noted: active = hit-call score of the fitted dose curve at least 0.9, where 1 is the maximum; inactive = score below 0.9.

The target in one assay is Caspase-3 (Homo sapiens) (UniProt P42574). Put plainly: NVS_ENZ_hCASP3: NovaScreen (NVS) Enzymatic Assay for human Caspase 3 (CASP3) (AID 2283139; active = hit-call score of the fitted dose curve at least 0.9, where 1 is the maximum). The method in brief: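 Single-concentration screening at 25 uM in duplicate, with concentration-response follow-up to a 50 uM maximum for chemicals passing the threshold. Caspase-3 (human, E. coli-expressed) activity was read as substrate fluorescence after 1 h, with loss of signal relative to DMSO.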
Caspase-3 (Homo sapiens), sequence (P42574 whole entry, looked up): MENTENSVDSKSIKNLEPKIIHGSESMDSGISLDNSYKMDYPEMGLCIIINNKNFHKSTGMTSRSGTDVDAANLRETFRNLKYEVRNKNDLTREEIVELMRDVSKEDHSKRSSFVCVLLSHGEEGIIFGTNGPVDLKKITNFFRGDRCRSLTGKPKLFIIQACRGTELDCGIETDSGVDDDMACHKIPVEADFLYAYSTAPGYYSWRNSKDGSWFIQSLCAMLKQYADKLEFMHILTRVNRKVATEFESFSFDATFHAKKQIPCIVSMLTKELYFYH

The target in assay [1] is human Phosphodiesterase 5 (PDE5), PDE5A (gene 8654) (UniProt O76074). Kind of assay: NVS_ENZ_hPDE5: NovaScreen (NVS) Enzymatic Assay for human Phosphodiesterase 5 (PDE5) (AID 2283194; active = hit-call score of the fitted dose curve at least 0.9, where 1 is the maximum). The method in brief:
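Screening began in duplicate at 25 uM, with actives taken into concentration-response. Enzyme activity of recombinant PDE5 toward its substrate was measured at 1 h by fluorescence mobility-shift detection, relative to DMSO controls.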

Read-out in assay [2]: Tumor necrosis factor receptor superfamily member 6 (Homo sapiens) (UniProt P25445)
Put plainly: LTEA_HepaRG_FAS: Life Technologies and Expression Analysis (LTEA) Assay for Fas cell surface death receptor (FAS) using HepaRG (AID 2283447). To be noted: mRNA level, 48 h; actives raise or lower the signal. The method in brief:
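FAS transcript level was measured by TaqMan qRT-PCR against three housekeeping genes after 48 h chemical exposure. Cells were HepaRG, 0.5% DMSO vehicle, with a top concentration of 100 uM and half-log dilutions over eight points, in duplicate.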

Read-out in assay [3]: Fatty acid synthase (Homo sapiens) (UniProt P49327)
Put plainly: LTEA_HepaRG_FASN: Life Technologies and Expression Analysis (LTEA) Assay for Fatty Acid Synthase (FASN) using HepaRG (AID 2283448). To be noted: mRNA level, 48 h; actives raise or lower the signal. In short, it runs like this:
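FASN transcript measured by TaqMan qRT-PCR, normalised to three housekeeping genes, after 48 h chemical exposure of HepaRG cells. Eight-point half-log series from 100 uM in 0.5% DMSO, duplicates; gain or loss fitted against vehicle.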

Read-out in assay [4]: Cyclin D2 (CCND2), CCND2 (gene 894)
Kind of assay: LTEA_HepaRG_CCND2: Life Technologies and Expression Analysis (LTEA) Assay for Cyclin D2 (CCND2) using HepaRG (AID 2283449). Conditions: mRNA level, 48 h; actives raise or lower the signal. The method in brief: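 CCND2 transcript levels, quantified by qRT-PCR and normalised to three housekeeping genes, were fitted bidirectionally against 0.5% DMSO. HepaRG cultures were dosed 48 h in duplicate with an 8-point half-log series up to 100 uM.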

Read-out in assay [5]: Cyclin Dependent Kinase Inhibitor 1A (CDKN1A), CDKN1A (gene 1026)
Put plainly: LTEA_HepaRG_CDKN1A: Life Technologies and Expression Analysis (LTEA) Assay for Cyclin Dependent Kinase Inhibitor 1A (CDKN1A) using HepaRG (AID 2283450). Conditions: mRNA level, 48 h; actives raise or lower the signal. In short, it runs like this:
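Cryopreserved HepaRG cells were plated and cultured 48 h, then switched to serum-free induction medium. Chemicals (eight half-log concentrations, top 100 uM, 0.5% DMSO) were applied for 48 h. Lysates underwent qRT-PCR for CDKN1A with housekeeping normalization.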

Read-out in assay [6]: Cyclin D1 (CCND1), CCND1 (gene 595)
Put plainly: LTEA_HepaRG_CCND1: Life Technologies and Expression Analysis (LTEA) Assay for Cyclin D1 (CCND1) using HepaRG (AID 2283451). Conditions: mRNA level, 48 h; actives raise or lower the signal. The method in brief:
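Human liver HepaRG line; 48 h dosing, 8 conc. ≤100 uM, 0.5% DMSO; TaqMan qRT-PCR mRNA, 3 housekeeping genes; bidirectional curve fit vs DMSO.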

Read-out in assay [7]: catalase (CAT), CAT (gene 847)
Kind of assay: LTEA_HepaRG_CAT: Life Technologies and Expression Analysis (LTEA) Assay for catalase (CAT) using HepaRG (AID 2283452). To be noted: mRNA level, 48 h; actives raise or lower the signal. The method in brief:
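Expression of CAT was quantified by TaqMan qRT-PCR with ACTB/GAPDH/POLR2A normalization after 48 h chemical exposure of HepaRG. Eight-point half-log series, top 100 uM, in 0.5% DMSO; gain or loss fitted against vehicle.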

Read-out in assay [8]: flavin-containing dimethylaniline monooxygenases 3 (FMO3), FMO3 (gene 2328)
Put plainly: LTEA_HepaRG_FMO3: Life Technologies and Expression Analysis (LTEA) Assay for flavin-containing dimethylaniline monooxygenases 3 (FMO3) using HepaRG (AID 2283453). Conditions: mRNA level, 48 h; actives raise or lower the signal. The method in brief:
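FMO3 transcript quantified by TaqMan qRT-PCR against three housekeeping genes after 48 h chemical exposure of HepaRG cells. Eight-point half-log series, top 100 uM, 0.5% DMSO vehicle; phenobarbital 1mM induction control; up- or down-regulation fitted.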

Read-out in assay [9]: Cytochrome P450 (CYP1A1), CYP1A1 (gene 1543)
Put plainly: LTEA_HepaRG_CYP1A1: Life Technologies and Expression Analysis (LTEA) Assay for Cytochrome P450 (CYP1A1) using HepaRG (AID 2283454). Conditions: mRNA level, 48 h; actives raise or lower the signal. The method in brief: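 Induction of CYP1A1 mRNA in a human hepatic cell line was measured 48 h after dosing, with 1 mM phenobarbital as induction positive control and 0.5% DMSO vehicle as baseline for bidirectional curve fitting.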

Read-out in assay [10]: CFLAR gene, CFLAR (gene 8837)
Kind of assay: LTEA_HepaRG_CFLAR: Life Technologies and Expression Analysis (LTEA) Assay for CFLAR gene using HepaRG (AID 2283455). To be noted: mRNA level, 48 h; actives raise or lower the signal. In short, it runs like this:
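Transcript level by qRT-PCR (normalized to ACTB, GAPDH and POLR2A) after 48 h chemical exposure of HepaRG cells, top concentration 100 uM with half-log steps, 0.5% DMSO vehicle, duplicates; fitted bidirectionally against DMSO baseline.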

Read-out in assay [11]: Forkhead box O1 (FOXO1), FOXO1 (gene 2308)
Kind of assay: LTEA_HepaRG_FOXO1: Life Technologies and Expression Analysis (LTEA) Assay for Forkhead box O1 (FOXO1) using HepaRG (AID 2283456). Conditions: mRNA level, 48 h; actives raise or lower the signal. In short, it runs like this: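 FOXO1 transcript quantified by qRT-PCR after 48 h chemical exposure (top 100 uM, half-log steps, 0.5% DMSO) of HepaRG cells, housekeeping-normalized (ACTB/GAPDH/POLR2A). Changes fitted in both directions relative to vehicle.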

Read-out in assay [12]: growth arrest and DNA damage 45 (GADD45A), GADD45A (gene 1647)
Kind of assay: LTEA_HepaRG_GADD45A: Life Technologies and Expression Analysis (LTEA) Assay for growth arrest and DNA damage 45 (GADD45A) using HepaRG (AID 2283458). Conditions: mRNA level, 48 h; actives raise or lower the signal. The method in brief:
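GADD45A expression was measured by TaqMan qRT-PCR against three housekeeping genes (ACTB, GAPDH, POLR2A) after 48 h treatment of HepaRG cells. Eight-point half-log series up to 100 uM in 0.5% DMSO, run in duplicate.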

Read-out in assay [13]: Forkhead box O3 (FOXO3), FOXO3 (gene 2309)
Put plainly: LTEA_HepaRG_FOXO3: Life Technologies and Expression Analysis (LTEA) Assay for Forkhead box O3 (FOXO3) using HepaRG (AID 2283459). Conditions: mRNA level, 48 h; actives raise or lower the signal. The method in brief: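 FOXO3 transcript measured by qRT-PCR (normalized to ACTB, GAPDH, POLR2A) after 48 h exposure of HepaRG cells in serum-free induction medium. Duplicates, eight half-log concentrations up to 100 uM, 0.5% DMSO; gain or loss fitted against DMSO.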

Read-out in assay [14]: ABC Transporter (ABCB1), ABCB1 (gene 5243)
Kind of assay: LTEA_HepaRG_ABCB1: Life Technologies and Expression Analysis (LTEA) Assay for ABC Transporter (ABCB1) using HepaRG (AID 2283460). To be noted: mRNA level, 48 h; actives raise or lower the signal. The method in brief:
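ABCB1 transcript level measured by TaqMan qRT-PCR against three housekeeping genes after 48 h chemical exposure of differentiated HepaRG cells. Top concentration 100 uM, half-log steps, eight points, 0.5% DMSO vehicle; bidirectional fit relative to DMSO.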

Read-out in assay [15]: growth arrest and DNA damage 45 (GADD45B), GADD45B (gene 4616)
Put plainly: LTEA_HepaRG_GADD45B: Life Technologies and Expression Analysis (LTEA) Assay for growth arrest and DNA damage 45 (GADD45B) using HepaRG (AID 2283461). To be noted: mRNA level, 48 h; actives raise or lower the signal. In short, it runs like this:
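Values are bidirectional concentration-response fits against 0.5% DMSO controls. Underlying data: qRT-PCR mRNA levels in human HepaRG liver cells treated 48 h in serum-free induction medium, eight concentrations topping at 100 uM.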

Read-out in assay [16]: ABC Transporter (ABCC3), ABCC3 (gene 8714)
Put plainly: LTEA_HepaRG_ABCC3: Life Technologies and Expression Analysis (LTEA) Assay for ABC Transporter (ABCC3) using HepaRG (AID 2283462). To be noted: mRNA level, 48 h; actives raise or lower the signal. In short, it runs like this: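 Differentiated HepaRG liver cells receive test chemicals at eight concentrations (max 100 uM) for 48 h. Expression of ABCC3 is quantified by qRT-PCR against ACTB, GAPDH and POLR2A, and activity is fitted in both directions against the DMSO control.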

Read-out in assay [17]: ABC Transporter (ABCB11), ABCB11 (gene 8647)
Kind of assay: LTEA_HepaRG_ABCB11: Life Technologies and Expression Analysis (LTEA) Assay for ABC Transporter (ABCB11) using HepaRG (AID 2283463). Conditions: mRNA level, 48 h; actives raise or lower the signal. The method in brief:
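ABCB11 transcript levels quantified by TaqMan qRT-PCR against three housekeeping genes after 48 h chemical exposure of HepaRG cultures. Concentrations up to 100 uM in half-log steps, 0.5% DMSO vehicle; both induction and suppression scored.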

Read-out in assay [18]: ABC Transporter (ABCC2), ABCC2 (gene 1244)
Put plainly: LTEA_HepaRG_ABCC2: Life Technologies and Expression Analysis (LTEA) Assay for ABC Transporter (ABCC2) using HepaRG (AID 2283464). To be noted: mRNA level, 48 h; actives raise or lower the signal. In short, it runs like this:
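Gene expression of ABCC2 was determined by qRT-PCR in HepaRG cells exposed 48 h to chemicals (highest 100 uM, half-log dilutions). Activity was fitted in both directions relative to 0.5% DMSO vehicle.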

Read-out in assay [19]: Broad substrate specificity ATP-binding cassette transporter ABCG2 (Homo sapiens) (UniProt Q9UNQ0)
Put plainly: LTEA_HepaRG_ABCG2: Life Technologies and Expression Analysis (LTEA) Assay for ABC Transporter (ABCG2) using HepaRG (AID 2283465). Conditions: mRNA level, 48 h; actives raise or lower the signal. The method in brief: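 ABCG2 transcript was quantified by TaqMan qRT-PCR against three housekeeping genes in HepaRG cells. Cells were treated in duplicate for 48 h across an 8-point half-log series up to 100 uM, with 0.5% DMSO vehicle. Gain or loss versus DMSO was fit.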

Broad substrate specificity ATP-binding cassette transporter ABCG2 (Homo sapiens), sequence (Q9UNQ0 whole entry, looked up): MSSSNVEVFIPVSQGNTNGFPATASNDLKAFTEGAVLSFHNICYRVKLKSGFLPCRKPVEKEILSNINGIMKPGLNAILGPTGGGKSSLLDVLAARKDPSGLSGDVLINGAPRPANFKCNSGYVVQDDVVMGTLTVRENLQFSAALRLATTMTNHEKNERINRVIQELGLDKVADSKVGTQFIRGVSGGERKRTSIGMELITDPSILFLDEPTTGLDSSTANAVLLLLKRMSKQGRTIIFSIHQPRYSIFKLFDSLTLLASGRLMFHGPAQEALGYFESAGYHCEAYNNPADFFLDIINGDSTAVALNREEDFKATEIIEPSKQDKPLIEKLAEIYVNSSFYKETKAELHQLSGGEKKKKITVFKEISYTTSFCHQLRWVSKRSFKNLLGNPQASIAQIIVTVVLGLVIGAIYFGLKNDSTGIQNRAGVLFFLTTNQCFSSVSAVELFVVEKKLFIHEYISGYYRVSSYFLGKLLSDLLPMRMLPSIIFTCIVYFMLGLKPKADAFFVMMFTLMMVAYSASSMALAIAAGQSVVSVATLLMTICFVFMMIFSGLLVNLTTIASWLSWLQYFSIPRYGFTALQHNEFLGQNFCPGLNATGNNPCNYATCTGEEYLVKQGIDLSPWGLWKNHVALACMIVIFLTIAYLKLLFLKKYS
Fatty acid synthase (Homo sapiens), sequence (P49327 whole entry, looked up): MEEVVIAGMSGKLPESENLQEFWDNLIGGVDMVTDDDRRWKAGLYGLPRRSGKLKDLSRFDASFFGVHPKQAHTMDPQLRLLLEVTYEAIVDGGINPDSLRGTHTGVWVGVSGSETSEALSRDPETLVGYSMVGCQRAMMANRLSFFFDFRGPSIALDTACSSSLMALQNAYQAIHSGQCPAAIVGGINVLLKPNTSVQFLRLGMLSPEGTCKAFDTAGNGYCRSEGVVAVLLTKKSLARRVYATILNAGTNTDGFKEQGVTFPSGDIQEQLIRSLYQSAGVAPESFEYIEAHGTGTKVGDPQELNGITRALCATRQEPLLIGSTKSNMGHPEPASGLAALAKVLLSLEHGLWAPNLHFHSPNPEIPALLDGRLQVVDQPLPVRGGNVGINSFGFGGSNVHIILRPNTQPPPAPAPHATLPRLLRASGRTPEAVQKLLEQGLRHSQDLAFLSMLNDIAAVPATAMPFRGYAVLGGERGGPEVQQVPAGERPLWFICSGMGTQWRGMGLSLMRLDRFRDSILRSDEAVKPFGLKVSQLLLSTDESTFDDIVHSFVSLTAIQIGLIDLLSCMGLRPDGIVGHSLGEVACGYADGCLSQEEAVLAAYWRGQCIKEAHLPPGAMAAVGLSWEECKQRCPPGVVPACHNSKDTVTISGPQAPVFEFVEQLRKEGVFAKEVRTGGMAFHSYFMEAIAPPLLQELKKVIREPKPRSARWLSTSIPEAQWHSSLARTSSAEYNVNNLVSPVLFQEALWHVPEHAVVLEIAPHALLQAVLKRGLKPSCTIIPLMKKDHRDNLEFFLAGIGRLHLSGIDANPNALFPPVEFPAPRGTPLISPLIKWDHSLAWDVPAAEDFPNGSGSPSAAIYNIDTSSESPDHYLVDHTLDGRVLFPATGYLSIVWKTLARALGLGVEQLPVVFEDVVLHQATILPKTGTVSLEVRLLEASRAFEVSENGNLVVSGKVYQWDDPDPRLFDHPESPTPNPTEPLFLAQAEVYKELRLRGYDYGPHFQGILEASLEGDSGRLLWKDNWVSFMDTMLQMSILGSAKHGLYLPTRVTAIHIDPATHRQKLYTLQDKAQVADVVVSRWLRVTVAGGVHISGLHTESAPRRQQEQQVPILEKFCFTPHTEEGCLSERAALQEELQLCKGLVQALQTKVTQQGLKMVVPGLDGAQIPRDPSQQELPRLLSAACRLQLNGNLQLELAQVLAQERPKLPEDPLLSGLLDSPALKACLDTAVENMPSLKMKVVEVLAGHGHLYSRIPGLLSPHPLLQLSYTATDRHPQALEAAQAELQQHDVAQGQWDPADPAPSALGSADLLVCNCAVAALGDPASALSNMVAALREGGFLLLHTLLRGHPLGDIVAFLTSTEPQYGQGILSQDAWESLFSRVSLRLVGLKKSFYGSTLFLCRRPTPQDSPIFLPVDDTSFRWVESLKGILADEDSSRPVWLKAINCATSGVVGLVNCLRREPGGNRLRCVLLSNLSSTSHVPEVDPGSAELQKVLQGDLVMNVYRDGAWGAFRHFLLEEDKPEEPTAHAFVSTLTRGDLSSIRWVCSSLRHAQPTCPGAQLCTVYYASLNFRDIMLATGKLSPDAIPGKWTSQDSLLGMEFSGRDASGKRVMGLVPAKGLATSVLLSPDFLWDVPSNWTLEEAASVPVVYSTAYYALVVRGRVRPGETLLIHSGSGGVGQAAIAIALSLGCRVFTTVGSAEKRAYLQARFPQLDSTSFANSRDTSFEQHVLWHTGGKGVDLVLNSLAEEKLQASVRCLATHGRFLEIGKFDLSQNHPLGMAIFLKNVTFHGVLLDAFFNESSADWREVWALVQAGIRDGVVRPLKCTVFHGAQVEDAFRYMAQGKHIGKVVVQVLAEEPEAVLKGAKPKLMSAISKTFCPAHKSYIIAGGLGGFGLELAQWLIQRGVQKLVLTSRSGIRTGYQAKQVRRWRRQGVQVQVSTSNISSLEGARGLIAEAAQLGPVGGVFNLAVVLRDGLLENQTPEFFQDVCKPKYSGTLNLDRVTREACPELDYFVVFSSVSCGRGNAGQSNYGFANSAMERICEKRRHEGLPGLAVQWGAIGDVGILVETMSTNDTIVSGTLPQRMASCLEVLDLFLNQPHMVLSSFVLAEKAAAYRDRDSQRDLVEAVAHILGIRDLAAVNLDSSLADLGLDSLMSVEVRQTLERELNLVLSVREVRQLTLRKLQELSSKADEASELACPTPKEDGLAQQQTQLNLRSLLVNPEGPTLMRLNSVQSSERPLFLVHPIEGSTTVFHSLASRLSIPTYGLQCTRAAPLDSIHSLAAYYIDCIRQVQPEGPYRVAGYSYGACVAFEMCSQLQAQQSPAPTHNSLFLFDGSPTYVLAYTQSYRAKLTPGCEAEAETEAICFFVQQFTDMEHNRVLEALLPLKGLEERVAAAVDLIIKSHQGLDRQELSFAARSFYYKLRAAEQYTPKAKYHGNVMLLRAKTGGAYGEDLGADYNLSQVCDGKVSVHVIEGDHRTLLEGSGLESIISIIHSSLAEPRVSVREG

For orientation: AC50 means the midpoint of the concentration-response curve, whichever way the signal moves. With `CCC(C)=NO`, the compound was called inactive (with Caspase-3 (Homo sapiens); in [1]; in assay [2]; in assay [3]; in [4]; in assay [5]). For the same compound, the result in assay [6], in assay [7], in assay [8], in assay [10], in assay [11] and in assay [12] was inactive. The outcome in [13], in assay [14], in assay [15], in [16], in assay [17] and in assay [18] was inactive. Further, the outcome in assay [19] was inactive. Also, in assay [9], the AC50 is 49.8 µM (active).
